# Records with an inconclusive call do not appear. Entries that show only a call come without a potency. Active and inactive are the calls of the source. Calls follow the shape of the dose curve; as a rule, active = well fitted inhibition curve with a large enough effect; inconclusive = small, poorly fitted or top-dose-only effect; inactive = flat fitted curve, though single readings scatter.
# Tests used:
# Assay in all cases: qHTS profiling for inhibitors of Plasmodium falciparum proliferation (AID 504749); also: nearly all actives have a fitted effect of over 60% in size
# Conditions in all cases: P. falciparum in erythrocytes, SYBR Green DNA, 72 h; series mostly up to 28.7 µM
# ATS95 = system: ATS95
# In short: (§1)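 SYBR Green fluorescence (ex 485 nm, em 535 nm) reports parasite DNA after 72 h compound exposure of infected red cells at 0.3% parasitemia, 2.5% hematocrit; signal normalized to 0.29 uM artemisinin and vehicle wells.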
# C2A = system: C2A
# In short: as §1
# CP185 = system: CP185
# In short: as §1
# CP191 = system: CP191
# In short: as §1
# CP192 = system: CP192
# In short: as §1
# CP194 = system: CP194
# In short: as §1
# CP201 = system: CP201
# In short: as §1
# CP203 = system: CP203
# In short: as §1
# CP211 = system: CP211
# In short: as §1
# CP215 = system: CP215
# In short: as §1
# Potency is read from the fitted curve at half-maximal effect.
SMILES,Potency (ATS95),Potency (C2A),Potency (CP185),Potency (CP191),Potency (CP192),Potency (CP194),Potency (CP201),Potency (CP203),Potency (CP211),Potency (CP215)
NC(=O)NNc1ccccc1,inactive,inactive,inactive,inactive,inactive,inactive,inactive,inactive,inactive,inactive
CCOC(=O)[C@H](CCc1ccccc1)N[C@@H](C)C(=O)N1C(=O)N(C)C[C@H]1C(=O)O,inactive,inactive,inactive,inactive,inactive,inactive,inactive,inactive,inactive,inactive
CCn1cc(C(=O)O)c(=O)c2cnc(N3CCNCC3)nc21,inactive,inactive,inactive,inactive,inactive,inactive,inactive,,inactive,
CCCCCCCCCCCCOS(=O)(=O)O,inactive,inactive,inactive,inactive,inactive,inactive,inactive,inactive,inactive,inactive
COc1ccc(Cl)cc1C(=O)NCCc1ccc(S(=O)(=O)NC(=O)NC2CCCCC2)cc1,inactive,inactive,inactive,inactive,inactive,inactive,inactive,,inactive,
CCOC(=O)c1ccc(O)cc1,inactive,inactive,inactive,inactive,inactive,inactive,inactive,inactive,inactive,inactive
Nc1ccc(S(=O)(=O)NC(=O)c2ccccc2)cc1,inactive,inactive,inactive,inactive,inactive,inactive,inactive,,inactive,inactive
NC(=O)NC(=O)Cc1ccccc1,inactive,inactive,inactive,inactive,inactive,inactive,inactive,inactive,inactive,inactive
C[C@](N)(Cc1ccc(O)cc1)C(=O)O,inactive,inactive,inactive,inactive,inactive,inactive,inactive,inactive,inactive,inactive
O=C1NC(=O)[C@@]2(CCOc3ccc(F)cc32)N1,inactive,inactive,inactive,inactive,inactive,inactive,inactive,inactive,inactive,inactive
CC[C@@]1(c2ccccc2)NC(=O)N(C)C1=O,inactive,inactive,inactive,inactive,inactive,inactive,inactive,inactive,inactive,inactive
O=C1OC(OC(=O)c2cccnc2Nc2cccc(C(F)(F)F)c2)c2ccccc21 (centres undefined),inactive,inactive,inactive,inactive,inactive,inactive,inactive,inactive,inactive,inactive
Nc1ccc(S(=O)(=O)Nc2nccs2)cc1,inactive,inactive,inactive,inactive,inactive,inactive,inactive,inactive,inactive,inactive
Cc1c(Cl)cccc1Nc1ccccc1C(=O)O,inactive,inactive,inactive,inactive,inactive,inactive,inactive,inactive,inactive,inactive
CCC(=O)Nc1ccc(O)cc1,inactive,inactive,inactive,inactive,inactive,inactive,inactive,inactive,inactive,inactive
NC1CCN(c2cccc(Cl)n2)CC1,inactive,inactive,inactive,inactive,inactive,inactive,inactive,,inactive,inactive
O=c1cc[nH]c(=O)[nH]1,inactive,inactive,inactive,inactive,inactive,inactive,inactive,,inactive,inactive
C[C@H](N)[C@H](O)c1cccc(O)c1,inactive,inactive,inactive,inactive,inactive,inactive,inactive,,inactive,inactive
CCOC(CN1CCN(CC(C)C(=O)c2ccccc2)CC1)c1ccccc1 (centres undefined),inactive,inactive,inactive,inactive,inactive,,inactive,inactive,inactive,inactive

SMILES,Potency (ATS95),Potency (C2A),Potency (CP185),Potency (CP191),Potency (CP192),Potency (CP194),Potency (CP201),Potency (CP203),Potency (CP211),Potency (CP215)
CCCCOC(=O)c1ccc(O)cc1,inactive,inactive,inactive,inactive,inactive,inactive,inactive,,inactive,inactive
COc1cc(C)c(Cc2cnc(N)nc2N)cc1OC,inactive,inactive,inactive,inactive,inactive,inactive,inactive,,inactive,inactive
COc1cc(C(=O)N2CCOCC2)cc(OC)c1OC,inactive,inactive,inactive,inactive,inactive,inactive,inactive,,inactive,inactive
CCCCCCCCCCCCCCCCCCOCC(O)CO (centres undefined),inactive,inactive,inactive,inactive,inactive,inactive,inactive,,inactive,inactive
O=C(CCCN1CCN(c2ccccn2)CC1)c1ccc(F)cc1,inactive,inactive,inactive,inactive,inactive,inactive,inactive,,inactive,inactive
CCOc1ccc2ccccc2c1C(=O)N[C@@H]1C(=O)N2[C@@H]1SC(C)(C)[C@@H]2C(=O)O,inactive,inactive,inactive,inactive,inactive,inactive,inactive,,inactive,inactive
CCN(CC)CCNC(=O)c1cc(Cl)c(N)cc1OC,inactive,inactive,inactive,inactive,inactive,inactive,inactive,,inactive,inactive
CC12CCC(CC1)C(C)(C)O2,inactive,inactive,inactive,inactive,inactive,inactive,inactive,,inactive,inactive
CC(C)(C)C(=O)NCCCC(=O)O,inactive,inactive,inactive,inactive,inactive,inactive,inactive,,,inactive
Nc1ccc(S(=O)(=O)Nc2ccccc2)cc1,inactive,inactive,inactive,inactive,inactive,inactive,inactive,,inactive,inactive
O=S(=O)(O)NC1CCCCC1,inactive,inactive,inactive,inactive,inactive,inactive,inactive,,inactive,inactive
CN1CCN(C2Cc3ccccc3Sc3ccc(Cl)cc32)CC1 (centres undefined),inactive,inactive,inactive,inactive,inactive,,inactive,,inactive,
O=C(O)COc1nn(Cc2ccccc2)c2ccccc12,inactive,inactive,inactive,inactive,inactive,inactive,inactive,,inactive,inactive
COc1cc2[nH]c(=O)[nH]c(=O)c2cc1OC,inactive,inactive,inactive,inactive,inactive,inactive,inactive,,inactive,inactive
[O-][n+]1cccc(CO)c1,inactive,inactive,inactive,inactive,inactive,inactive,inactive,,inactive,inactive
O=c1[nH]c(=O)c2[nH]c(=O)[nH]c2[nH]1,inactive,inactive,inactive,inactive,inactive,inactive,inactive,,inactive,inactive
CC(=O)c1ccc2c(c1)N(CCCN(C)C)c1ccccc1S2,inactive,inactive,inactive,inactive,inactive,,inactive,,inactive,inactive
O=c1cc(CO)occ1O,inactive,inactive,inactive,inactive,inactive,inactive,inactive,,inactive,inactive
Cc1cccc(Nc2cc(Cl)nc(SCC(=O)O)n2)c1C,inactive,inactive,inactive,inactive,inactive,inactive,inactive,,inactive,inactive

SMILES,Potency (ATS95),Potency (C2A),Potency (CP185),Potency (CP191),Potency (CP192),Potency (CP194),Potency (CP201),Potency (CP203),Potency (CP211),Potency (CP215)
O=C(O)[C@@H]1CSCN1,inactive,inactive,inactive,inactive,inactive,inactive,inactive,,inactive,inactive
Oc1cn2c(n1)Nc1ccc(Cl)c(Cl)c1C2,inactive,inactive,inactive,inactive,inactive,inactive,,inactive,inactive,inactive
CCCCCCCCCCCCCCCC(=O)NCCO,inactive,inactive,inactive,inactive,inactive,inactive,inactive,,inactive,inactive
CCCOC(=O)c1ccccc1,inactive,inactive,inactive,inactive,inactive,inactive,inactive,,inactive,inactive
CC1=C(CC(=O)O)c2cc(F)ccc2/C1=C\c1ccc(S(C)=O)cc1 (centres undefined),inactive,inactive,inactive,inactive,inactive,inactive,inactive,,inactive,inactive
CCCCN(CCCC)CC(O)c1cc(Cl)cc2c1-c1ccc(Cl)cc1/C2=C/c1ccc(Cl)cc1 (centres undefined),12.6 nM (active),44.7 nM (active),31.6 nM (active),28.2 nM (active),47.8 nM (active),47.8 nM (active),151 nM (active),,53.6 nM (active),42.6 nM (active)
Cc1ncc(COP(=O)(O)O)c(C=O)c1O,inactive,inactive,inactive,inactive,inactive,inactive,inactive,,inactive,inactive
CC(=O)CCC(=O)O,inactive,inactive,inactive,inactive,inactive,inactive,inactive,,inactive,inactive
CCCn1cnc2c1c(=O)n(CCCCC(C)=O)c(=O)n2C,inactive,inactive,inactive,inactive,inactive,inactive,inactive,,inactive,inactive
CNCCCC1c2ccccc2C=Cc2ccccc21,,inactive,inactive,,inactive,,inactive,,inactive,
CSc1ccc2c(c1)N(CCC1CCCCN1C)c1ccccc1S2 (centres undefined),,,,,,,inactive,,inactive,
Cc1ccc2nc(N)[nH]c(=O)c2c1Sc1ccncc1,,11200 nM (active),5010 nM (active),2510 nM (active),inactive,inactive,inactive,,,
[Cl][In]([Cl])[Cl],,inactive,inactive,,inactive,inactive,inactive,inactive,inactive,
COc1ccc2[nH]c(S(=O)Cc3ncc(C)c(OC)c3C)nc2n1 (centres undefined),,,,,inactive,inactive,inactive,,inactive,inactive
CCCc1c(OCCCCc2nn[nH]n2)ccc(C(C)=O)c1O,inactive,inactive,inactive,,inactive,inactive,inactive,inactive,inactive,inactive
NCCNCCNCCN,,inactive,inactive,inactive,inactive,inactive,inactive,,inactive,
CN(C)CCCN1c2ccccc2Sc2ccc(Cl)cc21,11200 nM (active),,,,,,inactive,,,15100 nM (active)
CCN(CC)CCNC(C(=O)OCCC(C)C)c1ccccc1 (centres undefined),,,,,,,,,inactive,
